# Measured values published in PubChem BioAssay (EPA / NIEHS).
# Values joined by “and” are separate entries in the source; they are usually repeats but may differ in a detail not shown here. Equal values may be shown once. Results filed as inconclusive are left out. Where a structure was tested more than once in an assay, its records may differ in their call. Active and inactive are the calls of the source. Rule for the calls, unless noted: active = hit-call score of the fitted dose curve at least 0.9, where 1 is the maximum; inconclusive = response in the unintended direction; inactive = score below 0.9.
# How the values were obtained:
# [1] = Tanguay_ZF_120hpf_SWIM_legacy: (Legacy) Oregon State University Tanguay Lab 120 Hour Post-fertilization zebrafish Assay for Swim Bladder Malformation (AID 2283654);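 note: swim bladder malformation in each larva scored yes or no under brightfield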
# Method in brief: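 Dechorionated Tropical 5D wild-type embryos, placed singly from 6 hpf, were statically exposed at 28C to 120 hpf with 0.64% DMSO final; swim bladder malformation was scored present/absent by brightfield microscopy, gain of signal relative to DMSO controls.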
# [2] = Tanguay_ZF_120hpf_TRUN_legacy: (Legacy) Oregon State University Tanguay Lab 120 Hour Post-fertilization zebrafish Assay for Truncated Body (AID 2283655)
# Method in brief: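 Truncated body is recorded as a binary endpoint at 120 hpf by brightfield imaging of wild-type 5D larvae. Exposure runs statically from 6 hpf at 28C with 0.64% DMSO; embryos dying earlier are not scored.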
# [3] = system: Thyroperoxidase (TPO), gene 54314; test: CCTE_Simmons_AUR_rTPO: CCTE's Amplex UltraRed Assay for Thyroperoxidase (TPO) Inhibition, Simmons Lab (AID 2283662);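 for AC50: potency for loss of signal meaning inhibition of peroxidase activity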
# Method in brief: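 Endpoint is decreased Amplex UltraRed fluorescence after a 30-min, 37C reaction of rat thyroid microsomes with 300 uM H2O2. Eight test concentrations (5 nM–87.5 uM final) in 0.5% DMSO, three biological replicates each.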
# [4] = read-out: xenobiotic metabolism (CYP1A2), CYP1A2 (gene 1544); test: CLD_CYP1A2_6hr: CellzDirect (CLD) Gene Expression Assay for xenobiotic metabolism (CYP1A2) at 6 hours (AID 2283663);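 for AC50: potency is for induction meaning a rise in mRNA above DMSO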
# Method in brief: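 Primary human hepatocytes from two donor preparations, dosed daily with multiple concentrations in 0.2% DMSO and harvested at 6 h. CYP1A2 mRNA induction measured by chemiluminescent qNPA, gain of signal fitted against DMSO; cytotoxicity flagged morphologically.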
# [5] = CCTE_Simmons_CellTiterGLO_HEK293T: Viability Assessment in CCTE's Assays for Thyroperoxidase (TPO) Inhibition, Simmons Lab (AID 2283665);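 for AC50: cells exposed to compound for 24 h before readout; actives reduce ATP signal below DMSO vehicle meaning cytotoxicity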
# Method in brief: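 Cytotoxicity counter-screen: human HEK293T cells in low-serum (1% FBS) medium receive test chemical, 5 nM to 87.5 uM final, for 24 h; ATP is quantified by luciferase luminescence.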
# [6] = read-out: solute carrier (SLC22A6), SLC22A6 (gene 9356); test: LTEA_HepaRG_SLC22A6: Life Technologies and Expression Analysis (LTEA) Assay for solute carrier (SLC22A6) using HepaRG (AID 2283653; active = hit-call score of the fitted dose curve at least 0.9, where 1 is the maximum; inactive = score below 0.9); settings: mRNA level, 48 h; actives raise or lower the signal
# Method in brief: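 Read-out is SLC22A6 transcript level by qRT-PCR, normalised to three housekeeping genes and fitted for gain or loss relative to 0.5% DMSO vehicle. Human HepaRG cells received chemicals at up to 100 uM for 48 h.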
# [7] = read-out: solute carrier (SLC10A1), SLC10A1 (gene 6554); test: LTEA_HepaRG_SLC10A1: Life Technologies and Expression Analysis (LTEA) Assay for solute carrier (SLC10A1) using HepaRG (AID 2283657; active = hit-call score of the fitted dose curve at least 0.9, where 1 is the maximum; inactive = score below 0.9); settings: mRNA level, 48 h; actives raise or lower the signal
# Method in brief: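 Differentiated HepaRG cells were plated 48 h, then exposed in serum-free induction medium for 48 h to 8 concentrations (top 100 uM, half-log steps, 0.5% DMSO). SLC10A1 mRNA was quantified by qRT-PCR normalized to ACTB, GAPDH, POLR2A; bidirectional fit versus DMSO.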
# [8] = read-out: matrix metalloproteinase-1 (MMP1), MMP1 (gene 4312); test: LTEA_HepaRG_MMP1: Life Technologies and Expression Analysis (LTEA) Assay for matrix metalloproteinase-1 (MMP1) using HepaRG (AID 2283658; active = hit-call score of the fitted dose curve at least 0.9, where 1 is the maximum; inactive = score below 0.9); settings: mRNA level, 48 h; actives raise or lower the signal
# Method in brief: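 HepaRG, ~100,000 cells/well, 48 h pre-culture; serum-free induction medium; test chemical 8 conc (max 100 uM, half-log), duplicate, 48 h; 0.5% DMSO; qRT-PCR MMP1, housekeeping-normalized; gain/loss fit vs DMSO.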
# [9] = read-out: xenobiotic metabolism (CYP1A1), CYP1A1 (gene 1543); test: CLD_CYP1A1_6hr: CellzDirect (CLD) Gene Expression Assay for xenobiotic metabolism (CYP1A1) at 6 hours (AID 2283661);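 for AC50: potency for transcript induction above DMSO vehicle baseline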
# Method in brief: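 Primary human hepatocytes from two donors, compound versus 0.2% DMSO vehicle. CYP1A1 mRNA measured 6 h after dosing by quantitative nuclease protection assay with chemiluminescent read-out; induction fitted relative to DMSO, cytotoxicity flagged by microscopy.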
# [10] = read-out: ABC Transporter (ABCB1), ABCB1 (gene 5243); test: CLD_ABCB1_6hr: CellzDirect (CLD) Gene Expression Assay for ABC Transporter (ABCB1) at 6 hours (AID 2283659);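 note: hits raise ABCB1 transcript above the DMSO vehicle baseline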
# Method in brief: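 Primary human hepatocytes (two donor preparations) dosed daily for two days with chemicals at multiple concentrations, 0.2% DMSO vehicle; harvested 6 h post-dose. ABCB1 mRNA induction quantified by qNPA chemiluminescence; gain-of-signal fitted versus DMSO.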
smiles,measurement,setting,value
COc1nn(CSP(=S)(OC)OC)c(=O)s1,outcome,[1],inactive
same,outcome,[2],inactive
same,AC50,[3],3.7 µM (active)
same,AC50,[4],2.89 µM (active)
same,outcome,[5],inactive
CCOC1Oc2ccc(OS(C)(=O)=O)cc2C1(C)C (stereo unspecified),outcome,[6],inactive
same,outcome,[1],inactive
same,outcome,[2],inactive
same,AC50,[7],84.8 µM (active)
same,outcome,[8],inactive
CCC(C)Nc1c([N+](=O)[O-])cc(C(C)(C)C)cc1[N+](=O)[O-] (stereo unspecified),outcome,[6],inactive
same,outcome,[1],inactive
same,outcome,[2],inactive
same,AC50,[7],72.9 µM (active)
same,outcome,[8],inactive
same,AC50,[9],3.41 µM (active)
same,AC50,[4],5.44 µM (active)
CNC(=O)/C=C(\C)OP(=O)(OC)OC,outcome,[1],inactive
same,outcome,[2],inactive
same,AC50,[3],39.1 µM (active)
same,outcome,[4],inactive
same,outcome,[5],inactive
N#CN,outcome,[1],inactive
same,outcome,[2],inactive
same,AC50,[3],2.93 µM (active)
same,outcome,[4],inactive
same,outcome,[5],inactive
CC(C)(C)C(O)C(Oc1ccc(Cl)cc1)n1cncn1 (stereo unspecified),AC50,[1],47.1 µM (active)
same,outcome,[1],inactive
same,AC50,[2],32.2 µM (active) and 47.2 µM (active)
same,outcome,[2],inactive
same,outcome,[10],inactive
same,outcome,[4],inactive
CCC(C)(NC(=O)c1cc(Cl)c(C)c(Cl)c1)C(=O)CCl (stereo unspecified),outcome,[1],inactive
same,outcome,[2],inactive
same,outcome,[9],inactive
same,outcome,[4],inactive
C#CCN1C(=O)COc2cc(F)c(N3C(=O)C4=C(CCCC4)C3=O)cc21,outcome,[1],inactive
N#Cc1c(Cl)c(Cl)c(Cl)c(C#N)c1Cl,outcome,[6],inactive
same,outcome,[1],inactive
same,AC50,[2],47.8 µM (active)
same,AC50,[7],27.8 µM (active)
same,AC50,[8],13.3 µM (active)
same,AC50,[4],31.7 µM (active)
O=[N+]([O-])c1c(Cl)c(Cl)c(Cl)c(Cl)c1Cl,outcome,[1],inactive
same,outcome,[2],inactive
Cc1[nH]c(=O)n(C(C)(C)C)c(=O)c1Cl,outcome,[6],inactive
same,outcome,[1],inactive
same,outcome,[2],inactive
same,AC50,[7],50 µM (active)
same,outcome,[8],inactive
same,outcome,[4],inactive
O=S1OCC2C(CO1)C1(Cl)C(Cl)=C(Cl)C2(Cl)C1(Cl)Cl (stereo unspecified),outcome,[1],inactive
same,outcome,[2],inactive
CN1CSC(=S)N(C)C1,outcome,[6],inactive
same,outcome,[1],inactive
same,outcome,[2],inactive
same,outcome,[7],inactive
same,outcome,[8],inactive
same,AC50,[3],6.52 µM (active)
same,outcome,[4],inactive
same,outcome,[5],inactive
CCCN(CCC)c1c([N+](=O)[O-])cc(C(F)(F)F)cc1[N+](=O)[O-],outcome,[6],inactive
same,outcome,[1],inactive
same,outcome,[2],inactive
same,outcome,[7],inactive
same,outcome,[8],inactive
same,AC50,[9],3.69 µM (active)
same,outcome,[4],inactive
CC(C)N(C(=O)COc1nnc(C(F)(F)F)s1)c1ccc(F)cc1,outcome,[1],inactive
same,outcome,[2],inactive
same,outcome,[3],inactive
same,outcome,[4],inactive
CC[C@H](C)[C@H]1O[C@]2(C=C[C@@H]1C)C[C@@H]1C[C@@H](C/C=C(\C)[C@@H](O[C@H]3C[C@H](OC)[C@@H](O[C@H]4C[C@H](OC)[C@@H](O)[C@H](C)O4)[C@H](C)O3)[C@@H](C)/C=C/C=C3\CO[C@@H]4[C@H](O)C(C)=C[C@@H](C(=O)O1)[C@]34O)O2 (tested in a mixture with another compound),outcome,[1],inactive
same,outcome,[2],inactive
O=C(O)C(F)(F)C(F)(F)C(F)(F)C(F)(F)C(F)(F)C(F)(F)C(F)(F)F,outcome,[1],inactive
same,outcome,[2],inactive
CC1(C)C(C=C(Cl)Cl)C1C(=O)OC(C#N)c1ccc(F)c(Oc2ccccc2)c1 (stereo unspecified),outcome,[6],inactive
same,outcome,[1],inactive
same,outcome,[2],inactive
same,AC50,[7],50 µM (active)
same,outcome,[8],inactive
same,outcome,[4],inactive
CCC(C)(C)C(=O)OC1=C(c2ccc(Cl)cc2Cl)C(=O)OC12CCCCC2,outcome,[1],inactive
same,outcome,[2],inactive
O=C1c2ccccc2C(=O)N1SC(Cl)(Cl)Cl,outcome,[6],inactive
same,outcome,[1],inactive
same,outcome,[2],inactive
same,outcome,[7],inactive
same,outcome,[8],inactive
same,AC50,[3],27.3 µM (active)
same,AC50,[5],9.19 µM (active)
O=C(NC(=O)c1c(F)cccc1F)Nc1ccc(OC(F)(F)C(F)OC(F)(F)F)c(Cl)c1 (stereo unspecified),outcome,[1],inactive
same,outcome,[2],inactive
same,outcome,[9],inactive
same,outcome,[4],inactive
